# Results as given in PubChem BioAssay AID1578 (Sanford-Burnham Center for Chemical Genomics, 2009).
# Screen size: about 290,000 compounds; about 3,000 (1%) were called active. Cut-off read from the data, not from the text of the source: active = inhibition mostly above about 36% (no sharp cut-off); inactive = mostly below about 34%. Only a selection was taken, and actives are over-represented in it overall.
# Experiment: inhibition of NOD1-driven NF-kB reporter – cell-based, luminescence, uHTS, primary screen (AID 1578);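 note: HEK-293T reporter cells stimulated with the NOD1 agonist gamma-tri-DAP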
# Details: NOD1-driven NF-kB luciferase reporter cells, at 4 µM, stronger effect = higher value
row,SMILES,inhibition
1,CCn1c2ccccc2c2nnc(SCCCn3c(=O)[nH]c4ccccc43)nc21,-22.4% (inactive)
2,O=C(COc1ccc(Cl)cc1)NCCCn1ccnc1,-7.5% (inactive)
3,COc1ccccc1CNC(=O)C1CCN(C(=O)c2sccc2-n2cccc2)CC1,-18.4% (inactive)
4,CC1=C(C(=O)OCc2ccccc2)C(c2ccc(Cl)cc2)NC(=O)N1C (configuration not stated),-1.2% (inactive)
5,O=C(O)c1cccc(N/N=C/c2ccc(-c3ccccc3)cc2)c1,3.6% (inactive)
6,Cc1ccc(C(=O)CCC(=O)Nc2ccc(Cl)c(S(=O)(=O)Nc3cccc(Cl)c3)c2)cc1,19.9% (inactive)
7,S=C(NC1CCCC1)NC1CCCC1,2.9% (inactive)
8,COc1ccc(NC(=O)CSc2nn3c(=O)c(C)nnc3s2)cc1,-19.6% (inactive)
9,COc1ccc(CSc2nc(C)[nH]c2[N+](=O)[O-])cc1[N+](=O)[O-],-4.2% (inactive)
10,O=C1Cc2ccccc2C(=O)N1c1ccc(F)cc1Cl,-16.4% (inactive)
11,COc1cc(/C=C/C(=O)N2CCOCC2)ccc1OCc1ccccc1,-102% (inactive)
12,Cc1ccc(S(=O)(=O)c2nc(S(C)(=O)=O)sc2N2CCCC2)cc1,-19.8% (inactive)
13,O=C(O)c1ccc(-c2ccc(Cl)cc2Cl)o1,-54% (inactive)
14,O=C(CN1C(=O)c2ccccc2S1(=O)=O)c1ccccc1,-2.1% (inactive)
15,COc1ccc(C2(c3ccc(OC)cc3)NC(=O)N(CC(=O)Nc3ccccc3C(F)(F)F)C2=O)cc1,-18.1% (inactive)
16,O=C(N/N=C/c1ccccn1)c1ccc(N/N=C/c2ccccn2)cc1,-58.4% (inactive)
17,CCOC(=O)C1CCN(c2ccc(-c3cccs3)nn2)CC1,-0.9% (inactive)
18,CCC(CCC(=O)Nc1nncs1)C(=O)O (configuration not stated),0.6% (inactive)
19,CN(C(=O)CC1C(=O)NCCN1Cc1cccc(F)c1F)C1CCOCC1 (configuration not stated),-24.4% (inactive)
20,Cc1ccnc(NC(=O)c2cc(-n3cnnc3)ccc2Cl)c1,-27% (inactive)
21,CCn1nc(C)c(NC(=O)/C=C/c2cnn(C)c2C)c1C,11% (inactive)
22,O=C(CN1CCCC1=O)NC1(C(F)(F)F)NC(=O)N(Cc2ccccc2)C1=O (configuration not stated),-22.8% (inactive)
23,O=C(c1n[nH]c(=O)c2ccccc12)N1CCN(Cc2ccc3c(c2)OCO3)CC1,3.4% (inactive)
24,COc1ccc(Oc2ccc(/C=N/NC(=O)c3cccnc3)cc2[N+](=O)[O-])cc1,-17.7% (inactive)
25,CC(=O)N1CCOc2ccc(S(=O)(=O)NC(C)c3ccccc3)cc21 (configuration not stated),1.8% (inactive)
26,CC1CCC(C(C)C)C(OCC(O)CN2CCCC(C)C2)C1 (configuration not stated),-44.4% (inactive)

row,SMILES,inhibition
1,COc1cccc(-c2nc(C(=O)NCC3CCCO3)cc3c2[nH]c2ccccc23)c1 (configuration not stated),51.4% (inactive)
2,COc1ccccc1OCCCOc1ccc(/C=C2\SC(=O)NC2=O)cc1OC,54.4% (inactive)
3,CCCCCCc1nc2ccccc2c(=O)n1NC(=O)c1c(O)c2cccc3c2n(c1=O)CCC3,46.9% (inactive)
4,Cc1ccc(C)c(NC(=O)CSc2nnc([C@@H]3CCCN3C(=O)OC(C)(C)C)o2)c1,9.1% (inactive)
5,O=C(c1ccc2c(Cl)c3c(nc2c1)CCCC3)N1CCC(N2CCCCC2)CC1,-13.1% (inactive)
6,C=CCn1c(Oc2cccc(C)c2)nc2c1c(=O)n(C)c(=O)n2C,-2.9% (inactive)
7,Nc1nonc1C(=O)N/N=C/c1ccc(-c2cccc([N+](=O)[O-])c2)o1,5.4% (inactive)
8,CCOc1cc(/C=C2\C(=O)ON=C2c2ccccc2)cc(Br)c1O,39.5% (active)
9,C=CCN(C(=O)CSc1nc2[nH]ncc2c(=O)n1-c1ccccc1OC)c1ccccc1,-29% (inactive)
10,CN1C(=S)SC(/[N+]([O-])=C\c2ccc(Cl)cc2)C1(C)C (configuration not stated),84.4% (active)
11,CCc1nc(SCC(=O)N2CCCc3ccccc32)c2oc3ccccc3c2n1,0.5% (inactive)
12,COc1ccc(N2CCN(C(=O)C3CCN(S(=O)(=O)c4c(C)noc4/C=C/N(C)C)CC3)CC2)cc1,-9.1% (inactive)
13,COC(=O)c1cccc(N(C(=O)c2cnccn2)C(C(=O)NCc2ccccc2)c2ccco2)c1 (configuration not stated),-29.2% (inactive)
14,COc1ccc(N2CCN(C(c3ccccc3OC)c3nnnn3C3CCCC3)CC2)cc1 (configuration not stated),-19.3% (inactive)
15,COc1ccc(/C=C/C(=O)c2ccc(Cl)s2)cc1O,-46% (inactive)
16,O=C1Nc2cc(Cl)c(Cl)cc2N(O)N1c1ccc(Cl)cc1,11.5% (inactive)
17,COc1ccc(C(=O)NNC(=O)Nc2ccc(Cl)cc2)cc1,91.6% (active)
18,Cc1c(C(=O)N2CCN(c3ccccc3)CC2)sc2nc3n(c(=O)c12)CCC3,0.9% (inactive)
19,Cc1nn(C(=O)c2ccco2)c(C)c1Sc1ccc([N+](=O)[O-])cc1,-7.1% (inactive)
20,O=C(CSc1nccn1Cc1ccccc1)NC1CCCC1,12.2% (inactive)
21,Cc1nc2ncnn2c(N2CCN(C(=O)c3cccc(F)c3)CC2)c1Cc1ccccc1,-1.9% (inactive)
22,CCc1c(C)nc2ncnn2c1NCCc1ccc(Cl)cc1,57.5% (active)
23,CCN(CC1CCCN(CCc2cccc(F)c2)C1)C(=O)c1ccc(CSC)o1 (configuration not stated),-11% (inactive)
24,Cc1ccc(NC(=S)NCC(O)c2ccccc2)c(C)c1 (configuration not stated),-31% (inactive)
25,Cc1cc(C)cc(NS(=O)(=O)c2ccc3[nH]cc(C(=O)N4CCc5ccccc54)c(=O)c3c2)c1,3.5% (inactive)
26,O=C(CNc1ccc2ccccc2c1)N/N=C/c1ccc([N+](=O)[O-])o1,-5% (inactive)

row,SMILES,inhibition
1,CC(C)(C)N=C1NN=C(c2cc3ccccc3o2)CS1,-38.4% (inactive)
2,Cc1ccc(Cn2nnc3c(=O)n(Cc4cc(C)ccc4C)cnc32)cc1,-9.7% (inactive)
3,CCOC(=O)Cc1nnc(NC(=O)CSc2nnc3c(n2)[nH]c2ccccc23)s1,19% (inactive)
4,O=C1CC(c2ccccc2)=NN1c1nc(-c2ccccc2)cs1,65.7% (active)
5,CC(C)c1nc2sc3c(NCc4ccco4)ncnc3c2c2c1COC(C)(C)C2,64% (active)
6,COC(=O)C1=C(C)Nc2c(c(=O)n(C)c(=O)n2C)C1c1ccncc1 (configuration not stated),68.6% (active)
7,Cc1[nH]c2ccccc2c1C(=O)/C=C\c1ccccc1Cl,-16.5% (inactive)
8,O=C(CSc1ccc(-c2ccccn2)nn1)NCc1ccc(F)cc1,-16.2% (inactive)
9,O=C(Nc1cccc(F)c1)N1CCC(n2c(=O)[nH]c3ccccc32)CC1,-2.7% (inactive)
10,Cc1cc(C(=O)CSc2nnc(-c3ccco3)o2)c(C)n1Cc1ccco1,3.1% (inactive)
11,COc1cc2ncnc(Nc3ccc4c(c3)OCO4)c2cc1OC,16.8% (inactive)
12,COC(=O)c1ccc(NC(=O)c2ccccc2NS(C)(=O)=O)cc1,-12% (inactive)
13,Cc1cc(C(=O)CN2C(=O)C(=O)N(Cc3ccccc3)C2=O)c(C)n1CC1COc2ccccc2O1 (configuration not stated),27.8% (inactive)
14,FC(F)(F)c1cccc(Cn2cnc(NC(=S)NCCc3ccccc3)n2)c1,-22.4% (inactive)
15,O=C(c1cccc([N+](=O)[O-])c1)c1ccccn1,-6.3% (inactive)
16,COc1ccc(C(=O)N2CCC(C(=O)c3c(C)cc(C)cc3C)CC2)cc1,-8.8% (inactive)
17,COc1cccc(C(=O)Nc2ccc3c(c2)CCCN3C(=O)c2cccs2)c1OC,56.1% (active)
18,CCOC(=O)N1CCN(C(=O)c2c[nH]c3ccc(S(=O)(=O)N(C)c4ccc(F)cc4)cc3c2=O)CC1,-23.5% (inactive)
19,CCOC(=O)C1CCCN(C(=O)COc2ccccc2F)C1 (configuration not stated),-25.1% (inactive)
20,O=C(NCC(O)c1ccc([N+](=O)[O-])cc1)Nc1ccccc1 (configuration not stated),-4.6% (inactive)
21,COc1ccc(OCC(=O)NNc2c3ccccc3nc3ccccc23)cc1,76.7% (active)
22,Cc1ccc(S(=O)(=O)N/N=C/c2c[nH]c3ccccc23)cc1,62.4% (active)
23,Cn1c(/C=C/c2ccccc2)nc2ccccc2c1=O,-12.9% (inactive)
24,CC(C)(C)C1=CC(=O)C(N2CCOCC2)=CC1=O,3.6% (inactive)
25,Cc1nn(C)c(Cl)c1NC(=O)OCc1ccccc1,-9.7% (inactive)
26,Cc1ccc(Oc2ccc(C(=O)NCc3ccncc3)cc2)cc1,38.4% (active)

row,SMILES,inhibition
1,COc1cccc(/C=N/NC(=O)CSc2cccc3cccnc23)c1,33.4% (active)
2,Nc1cccc(N2C(=O)c3cccc4c(N)ccc(c34)C2=O)c1,5.7% (inactive)
3,O=C(CC(CC(=O)c1ccccc1)c1ccccc1)c1ccccc1,-4.1% (inactive)
4,Cc1c(CCOC(=O)c2cc([N+](=O)[O-])cc([N+](=O)[O-])c2)sc[n+]1CC(=O)c1ccc(Br)cc1,49.3% (active)
5,CN1C(=O)SC(Nc2cccc3ccccc23)C1=O (configuration not stated),-30.3% (inactive)
6,CCc1ccc(NC(=O)COc2cccc(-n3cnnn3)c2)cc1,4.3% (inactive)
7,CCOC(=O)C(c1ccccc1)C(Nc1ccc(F)cc1)c1ccccn1 (configuration not stated),-2% (inactive)
8,CCOc1ccc(NS(=O)(=O)c2ccc(C(=O)N(CC)CC(=O)NCc3cccs3)cc2)cc1,-1.7% (inactive)
9,Cc1noc(-c2ccc(Cl)cc2)c1C(=O)O/N=C(\N)c1ccc(C(C)(C)C)cc1,84% (active)
10,O=C(Nc1ccc(N2CCCCC2)cc1)c1ccccn1,89.3% (active)
11,CCOC(=O)Cc1cnc(NC(=O)CSc2nc(C)c(CC)c(=O)[nH]2)s1,-29.1% (inactive)
12,Cc1ccc(C(=O)NC(=S)N2CCN(c3ccccc3F)CC2)cc1,19.9% (inactive)
13,O=C(c1cc2ccccn2n1)N1CCN(c2cccc(C(F)(F)F)c2)CC1,19.8% (inactive)
14,O=C(Cc1ccc(Cl)cc1)Nc1ccccc1Sc1ccccc1,-16.9% (inactive)
15,Cc1c(C#N)c(NC(=O)CCl)n(Cc2ccc(F)cc2)c1C,94.1% (active)
16,Cc1ccc(CN2CCSc3ccc(C(=O)N4CCN(c5ncccn5)CC4)cc32)cc1,34.2% (active)
17,O=C(Nc1ccc([N+](=O)[O-])cc1)c1nc[nH]c1C(=O)NC1CCCCC1,80.7% (active)
18,CCC(=O)Nc1c2c(nn1-c1ccc(OC)cc1)CSC2,-5.8% (inactive)
19,CSc1ccc(OC2CCCCC2NS(=O)(=O)c2ccc(Cl)cc2)cc1 (configuration not stated),8.3% (inactive)
20,Cc1ccccc1CN1CCC(n2nccc2NC(=O)c2cccnc2)CC1,-23.7% (inactive)
21,O=C(Nc1cccc(NC(=O)c2cccs2)c1)c1ccc(Br)o1,-17.2% (inactive)
22,CN1CCN(C(=S)SCC(=O)Nc2nc(-c3ccccc3)c(-c3ccccc3)o2)CC1,-3.5% (inactive)
23,CN(C(=S)NC(=O)/C=C/c1ccc(F)cc1)C1CCCCC1,-22.9% (inactive)
24,CCc1cccc(NC(=O)c2cnn(-c3ccccc3)c2C)c1,-1.5% (inactive)
